PABP polyA inh: PABP poly(A) RNA binding inhibitors, primary screen, biochemical, fluorescence polarization, uHTS. AID 2014, 2009. calls only at 35 µM. Polyadenylate-binding protein 1 (Homo sapiens), P11940. 290,000 compounds, 1% hits;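 note: calls also rest on retests at 20 µM and on dose response follow-up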
AI-2 QS modul: Vibrio harveyi AI-2 quorum sensing modulators, primary screen, JMH597 strain, luminescence/OD600 ratio. AID 2094, 2009. 300,000 compounds, 0.4% hits. activity change, % at 7.5 µM. Vibrio harveyi JMH597 AI-2 luminescence/OD600 ratio, 9 h; active compounds read low; strain lacks LuxN and CqsS sensors; 0 = neutral-control median; in the data active = activity change below about -75%, passing the limit was not always enough; inconclusive = no clear call, values can overlap the other calls;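 note: luminescence divided by OD600 gain over 9 h not by final OD600 alone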
MLLE-PAM2 inh: inhibitors of PABP1 MLLE–PAM2 peptide binding, primary screen, biochemical, fluorescence polarization, FITC-PAM2, GST-MLLE | Polyadenylate-binding protein 1 (Homo sapiens), P11940 | inhibition, % at 20 µM | 360,000 compounds, 0.36% hits; in the data active = inhibition above about 35%, passing the limit was not always enough
ABCB6 inh MLPCN: ABCB6 transporter inhibitors, primary screen, K562-ABCB6 cells, flow cytometry, MLPCN library; 360,000 compounds, 0.19% hits; K562-ABCB6 porphyrin accumulation, 1 h; active compounds read low; AID 602162, 2011; fluorescence ratio to DMSO, % at 10 µM; ATP-binding cassette sub-family B member 6 (Homo sapiens), Q9NP58;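 active = fluorescence ratio to DMSO below 75%, the collection mean minus 3 SD; inconclusive = too few cells collected in the well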;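 note: signal is porphyrin accumulated inside mitochondria; lower ratio means ABCB6 inhibition with less porphyrin fluorescence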
Target sequence (Q9NP58 whole entry, looked up): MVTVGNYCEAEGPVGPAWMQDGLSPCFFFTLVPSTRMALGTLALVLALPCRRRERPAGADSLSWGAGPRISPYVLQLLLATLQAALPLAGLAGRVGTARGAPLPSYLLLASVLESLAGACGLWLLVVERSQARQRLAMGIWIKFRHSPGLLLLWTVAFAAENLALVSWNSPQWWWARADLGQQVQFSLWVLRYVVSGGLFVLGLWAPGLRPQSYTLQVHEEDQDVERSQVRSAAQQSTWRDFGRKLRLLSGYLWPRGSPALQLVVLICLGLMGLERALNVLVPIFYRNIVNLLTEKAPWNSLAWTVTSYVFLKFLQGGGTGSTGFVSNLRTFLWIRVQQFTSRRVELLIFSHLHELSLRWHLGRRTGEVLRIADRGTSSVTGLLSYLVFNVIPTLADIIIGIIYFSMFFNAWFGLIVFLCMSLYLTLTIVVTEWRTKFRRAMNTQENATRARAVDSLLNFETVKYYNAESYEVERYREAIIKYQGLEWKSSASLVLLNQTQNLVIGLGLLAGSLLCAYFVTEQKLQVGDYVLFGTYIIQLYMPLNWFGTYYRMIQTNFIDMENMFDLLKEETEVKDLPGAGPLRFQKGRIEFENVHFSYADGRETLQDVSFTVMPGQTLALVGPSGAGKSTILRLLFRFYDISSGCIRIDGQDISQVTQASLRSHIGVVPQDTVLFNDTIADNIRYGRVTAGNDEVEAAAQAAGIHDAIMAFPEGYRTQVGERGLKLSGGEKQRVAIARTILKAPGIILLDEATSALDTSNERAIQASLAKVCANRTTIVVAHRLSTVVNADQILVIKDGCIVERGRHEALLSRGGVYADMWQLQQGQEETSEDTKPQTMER
eIF4H FP inh: human eIF4H binding inhibitors, primary screen, translation initiation inhibitor project, biochemical, uHTS, fluorescence polarization | Eukaryotic translation initiation factor 4H (Homo sapiens), Q15056 | AID 2012, 2009 | 290,000 compounds, 0.94% hits | inhibition, % at 35 µM | eIF4H fluorescence polarization binding assay;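 note: calls also rest on retests at 20 µM and on dose response follow-up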
PHOSPHO1 block: PubChem AID 1565 | Phosphoethanolamine/phosphocholine phosphatase (Homo sapiens), Q8TCT1 | recombinant PHOSPHO1, absorbance phosphatase assay | inhibition, % at 13.3 µM | 290,000 compounds, 1.1% hits; in the data active = inhibition above about 60%
Numbers stand for hits; – = inactive; ? = inconclusive; · = no result shown; + = active, no number. Compounds with a hit are over-represented: about 2.6% of the library has one in this group of screens. Unless noted, the rule behind the calls is not given here.

SMILES | PABP polyA inh | AI-2 QS modul | MLLE-PAM2 inh | ABCB6 inh MLPCN | eIF4H FP inh | PHOSPHO1 block
CCN(CC)Cc1c(O)c(Cl)cc2c(C)c(C)c(=O)oc12 | – | – | – | – | – | –
CS(=O)(=O)c1ccc(C(=O)NCC(c2ccco2)N2CCCCC2)cc1 (centres undefined) | – | – | – | – | 83 | –
CCN(C(=O)CN(C1=NC2CS(=O)(=O)CC2S1)c1ccc(OC)cc1)c1cccc(C)c1 (centres undefined) | · | · | – | – | · | ·
Cc1c(C(=O)Nc2cccc(Cl)c2)c2ccccn2c1CCc1ccncc1 | + | – | – | – | ? | –
CCC(C)[C@H](N)c1nnc(SCC(=O)c2ccc(Cl)cc2)o1 (some centres undefined) | – | – | – | – | – | 79
COc1cc(-c2nnc3sc(Cc4ccccc4)nn23)cc(OC)c1OC | – | – | – | – | – | 70
Clc1cccc(C2Nc3cccc4cccc(c34)N2)c1Cl | + | – | – | – | 103 | –
Cc1ccc(NC(=O)CCNS(=O)(=O)c2ccc3c(c2)CCC(=O)N3)cc1F | – | – | – | – | – | 70
Cc1nc2cc3ccccc3cc2s1 | · | · | – | – | · | ·
CCOC(=O)CC1=C(C(=O)OCC)C(c2cccs2)C(C#N)=C(N)O1 (centres undefined) | – | – | – | – | – | –
CCn1c(/C=C/c2cc[n+](C)cc2)nc2ccccc21 | + | – | – | – | – | –
CCC(=O)n1nc(-c2ccco2)nc1N | – | – | – | – | – | 67
Cc1ccc(N2C(N)=C(C#N)C(c3cccs3)C3=C2CC(C)(C)CC3=O)cc1 (centres undefined) | – | – | – | – | – | –
O=C1CC(c2ccco2)CC(O)=C1C=Nc1cc(Cl)ccc1O (centres undefined) | + | – | – | – | 91.7 | –
c1ccc(OCc2nnc3sc(-c4cccs4)nn23)cc1 | – | – | – | – | – | 61
CS(=O)(=O)N(CC(=O)N/N=C/c1cccc2c1OCCO2)c1ccccc1Br | – | – | – | – | – | 60.1
O=C(Nc1ccccc1)c1cc(C2CCCN(C(=O)c3cccs3)C2)on1 (centres undefined) | · | · | – | – | · | ·
Cc1cc2nc(-c3ccccc3Br)n(/C=C(\c3ccccc3)n3c(=O)[nH]c4ccccc43)c2cc1C | · | · | – | – | · | ·
O=C(NCCN1CCCC1)c1ccc(Cn2c(=S)[nH]c3cc4c(cc3c2=O)OCO4)cc1 | – | – | – | – | – | 71
C[N+]1(CCOc2ccc([N+](=O)[O-])cc2)CCOCC1 | – | – | – | – | – | 97
COCCN(CCOC)Cc1c(O)ccc2c1O/C(=C\c1ccc(C)o1)C2=O | – | – | – | – | 51.1 | –
CC1CC=C2C(C#N)=C(N)C(C#N)(C#N)C(c3cccs3)C2C1 (centres undefined) | + | – | – | – | 123 | –
Cc1ccc(NC(=O)C2C3CCCC2C3c2ccccc2)cc1C (centres undefined) | + | – | – | – | ? | –
CN1C/C(=C\c2ccc(N3CCOCC3)cc2)C(=O)/C(=C/c2ccc(N3CCOCC3)cc2)C1 | + | – | – | – | 78 | –
CCCCN1C(=O)C(CC(=O)NC2CCCC2)CC(C(=O)N2CCCCCC2)=C1C (centres undefined) | · | · | · | – | · | ·
SMILES | PABP polyA inh | AI-2 QS modul | MLLE-PAM2 inh | ABCB6 inh MLPCN | eIF4H FP inh | PHOSPHO1 block
Cc1ccnc(NC(=O)Cc2ccc([N+](=O)[O-])cc2)c1 | – | – | – | – | – | –
C=CCN(CC=C)Cc1cc(=O)oc2ccccc12 | · | · | – | – | · | ·
CN1/C(=C/C=C(/C#N)C(N)=O)C(C)(C)c2ccccc21 | – | – | – | – | 55 | –
C=CCn1c(-c2cc(Cl)ccc2OC)n[nH]c1=S | – | – | – | – | – | 92
CC1(C(=O)Nc2cccc(Oc3ccccc3)c2)CCN1C1Cc2ccccc2C1 (centres undefined) | · | · | – | – | · | ·
Cc1nc2nc(SCc3ccc([N+](=O)[O-])cc3)[nH]c2cc1Br | – | – | – | – | – | –
CCc1ccc(S(=O)(=O)NCc2ccc(C(=O)NCCN(Cc3ccccc3)C(C)C)cc2)cc1 | · | · | – | – | · | ·
CC1CCN(C(=S)NCCc2ccccc2)CC1 | – | – | – | – | – | 88
O=C(c1ccccc1)n1c2ccccc2c(=O)n1-c1ccccc1CCl | · | · | – | – | · | ·
COc1ccc(/C=N/Nc2ccccc2C(=O)O)cc1Cn1cc([N+](=O)[O-])cn1 | – | – | – | – | – | 60
CCCNC(=O)C1(C)CCCN(Cc2ccccc2F)C1 (centres undefined) | · | · | – | – | · | ·
CC(=NCCc1ccccc1)C1=C(O)CSC1=O | – | – | – | 74.0 | – | –
Cc1cc(NS(=O)(=O)c2ccc(NC(=S)NC(=O)c3cccnc3)cc2)no1 | – | – | – | – | – | –
Cc1ccc(C(C)C)c(OCc2nc(-c3nonc3N)no2)c1 | – | -85 | – | – | – | –
Cc1ccc(OCc2nnc(SCc3nc4ccccc4[nH]3)n2Cc2ccco2)cc1 | – | – | – | – | – | 84
COc1ccc(NC(=O)c2ccc(CNc3c(N4CCCC4)c(=O)c3=O)cc2)cc1Cl | – | – | – | – | – | 65.5
CC(C)C(=O)N1CCC1(C)C(=O)Nc1nc2ccccc2[nH]1 (centres undefined) | · | · | – | – | · | ·
COc1cc(NCCCCCCN)c2ncccc2c1OC | · | · | – | – | · | ·
CNC(=S)N/N=C(\C)c1cccc([N+](=O)[O-])c1 | – | – | – | – | + | –
Cc1ccc(C(=O)COC(=O)CCC(=O)Nc2ccccc2Cl)cc1[N+](=O)[O-] | + | – | – | – | 4.8 | –
COCOCCn1cc(CN2CCS(=O)(=O)N(Cc3ccc(-c4ccc(OC)nc4)cc3)C(C(C)C)C2=O)nn1 (centres undefined) | · | · | – | – | · | ·
C/C=C(\C)C(=O)NCCN1C2=NC[C@H](C(C)C)N2C[C@@H]1Cc1ccc(OC)cc1 | + | – | – | – | – | –
O=C(N/N=C\C=C\c1ccco1)c1cncc(Br)c1 | + | – | – | – | 66 | –
CC1(C)Cc2c(sc3[nH]c(=S)n(Cc4ccco4)c(=O)c23)CO1 | – | – | – | – | – | –
Cc1cc2cc(CNC(=O)c3cccc([N+](=O)[O-])c3)ccc2[nH]1 | – | – | 45 | – | – | –
CC(Oc1ccc(Cl)cc1Cl)C(=O)Nc1ccc(O)cc1 (centres undefined) | – | – | – | – | 2.6 | –
N/C(Cc1cccc2ccccc12)=N\OC(=O)Cc1cccs1 | – | – | – | – | – | –
CC1(C(=O)NS(=O)(=O)C2CC2)CCCN(C(=O)c2cccc(OC(F)(F)F)c2)C1 (centres undefined) | · | · | – | – | · | ·

Screens: PubChem BioAssay, several laboratories
